The entries come from a sample that favours hits as a whole.
Pf Dd2 growth: qHTS Primary assay for Inhibitors of Plasmodium falciparum Dd2 growth in vitro | P. falciparum Dd2 growth, SYBR Green, 72 h | Potency, µM (series often up to 28.9 µM), for inactives: at the top dose activity, negative = inhibition, actives largely listed as inhibitors | 120,000 tested, 4.3% active; active = well fitted inhibition curve with a large enough effect;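 also: plate controls were DMSO vehicle for no effect and reference drug for full effect; nearly all actives have a fitted effect of over 65% in size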
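Infected erythrocytes (Dd2, 0.3% parasitemia, 2.5% hematocrit final) are added to compound in RPMI-1640/Albumax II medium, grown 72 h at 37C in low oxygen, then lysed with saponin/Triton-X containing SYBR Green and read by fluorescence.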
* marks the source's active call; other numbers are inactive results; [ ] = another dose, or the depositor's remark. Potency is read from the fitted curve at half-maximal effect.

Results for CCn1ncc(N2CCCC(CC(=O)Nc3ccc(C)c(F)c3)C2)cc1=O (stereo not given) ?
Pf Dd2 growth: -12.9%

What do the screens show for `CCCNC(=O)N1CCCCCC1CN1CCC(OC)CC1` (stereo not given)?
Pf Dd2 growth: inactive

How did COCCCNC(=O)C(NC(=O)C1CC1)C1CCN(C(=O)c2ccccc2)CC1 (stereo not given) do in these assays?
Pf Dd2 growth: inactive

What do the screens show for `COc1ccc(-c2cn3c(n2)sc2cc(C(=O)NCc4cccc(F)c4)ccc23)cc1`?
Pf Dd2 growth: 19.7%

What do the screens show for `Cc1ccc([S+](=O)([O-])c2nnn3c2nc(NCc2ccncc2)c2ccccc23)cc1`?
Pf Dd2 growth: 7.2%

Results for COc1ccc(-c2ccc3c(c2)C(=O)N2CCN(C(=O)c4ccccc4)C[C@@H]2C(=O)N3)cc1 ?
Pf Dd2 growth: 5.01µM*

Results for COc1ccc(CCN2CCC(CN(C)C(=O)C3CCCCO3)CC2)cc1 (stereo not given) ?
Pf Dd2 growth: -10.8%

Results for CCN1c2cc(C(=O)NCc3ccccc3F)ccc2C(=O)N2CCCCCC21 (stereo not given) ?
Pf Dd2 growth: -18.8%

What do the screens show for `COCC(=O)N1CCN2C(=O)c3cc(-c4ccc5c(c4)OCO5)ccc3NC(=O)[C@H]2C1`?
Pf Dd2 growth: inactive

How did Cc1ccc(NC(=O)Cn2cccc2-c2nc(-c3ccccc3)no2)cc1 do in these assays?
Pf Dd2 growth: 89.7%

What do the screens show for `Cn1cc(S(=O)(=O)N2CCCC2)cc1C(=O)Nc1ccc(F)cc1F`?
Pf Dd2 growth: -3.4%

How did CC1(c2ccccc2)N(Cc2cccnc2)C(=O)OC12CCN(C(=O)Cc1ccccc1)CC2 (stereo not given) do in these assays?
Pf Dd2 growth: inactive

How did C#CCN(C)C(=O)[C@@H]1CCCN1[C@@H](C(=O)NC)c1ccccc1 do in these assays?
Pf Dd2 growth: -7.6%[44.1 µM]

How did CN(C)c1ccc(CN[C@H]2C[C@H]3C(=O)NC[C@@H](CCC(=O)NC4CC4)N3C2)cc1 do in these assays?
Pf Dd2 growth: 11.2%[44.1 µM]

What do the screens show for `COc1cccc(CN2C(=O)OC3(CCN(Cc4c[nH]c5ccccc45)CC3)C2(C)c2cccnc2)c1` (stereo not given)?
Pf Dd2 growth: 0.794µM*

Results for CCOC(=O)C1(Cc2ccccc2F)CCCN(C(=O)C2=C(C)OCCO2)C1 (stereo not given) ?
Pf Dd2 growth: -9.7%

Results for O=C(Cc1ccccc1)N1CCC(Cc2nc(-c3cccnc3)n[nH]2)C1 (stereo not given) ?
Pf Dd2 growth: inactive

How did O=C(Cn1cccc1-c1nc(-c2ccc(F)cc2)no1)Nc1cccc(F)c1 do in these assays?
Pf Dd2 growth: -4.0%

Results for COc1ccc(-c2cn3c(n2)sc2cc(C(=O)NCCCN4CCN(C)CC4)ccc23)cc1 ?
Pf Dd2 growth: 2.51µM*

What do the screens show for `CS(=O)(=O)NC[C@H]1C[C@@H]2CCN1C[C@@H]2CN1CCc2ccccc2C1`?
Pf Dd2 growth: -16.4%[44.1 µM]

Results for CCCS(=O)(=O)c1c(S(=O)(=O)CCC)c2cc(C(C)(C)C)ccn2c1C(=O)c1ccc(OC)c(OC)c1 ?
Pf Dd2 growth: 2.82µM*

Results for O=C(Nc1ccccc1)N[C@H]1CO[C@H]2[C@@H]1OC[C@H]2OC(=O)Nc1ccc(Oc2ccccc2)cc1 ?
Pf Dd2 growth: -8.9%

How did CCN(CC)CCCNC(=O)c1ccc2c(c1)sc1nc(-c3ccc(C)cc3)cn12 do in these assays?
Pf Dd2 growth: 1.26µM*

Results for COCCC(=O)N1CCC2(CC1)C(=O)Nc1cc(Oc3cccc(N(C)C)c3)c(OC)cc12 ?
Pf Dd2 growth: -5.3%

Results for COCC(=O)N1CCC(c2nn(-c3ccccc3)c(=O)[nH]2)CC1 ?
Pf Dd2 growth: -8.2%[44.1 µM]

What do the screens show for `CCOc1ccc(CN2C[C@@H]3C(=O)N(Cc4ccc5c(c4)OCO5)C(=O)[C@@H]3C2)cc1`?
Pf Dd2 growth: -15.2%

Results for COc1cccc(CCC2CCCN(C3CCN(Cc4cccnc4)CC3)C2)c1 (stereo not given) ?
Pf Dd2 growth: 8.91µM*

What do the screens show for `CC(C)CN1C(=O)c2ccccc2C(C(=O)NCc2ccco2)C12CCCC2` (stereo not given)?
Pf Dd2 growth: -20.6%

Results for COc1ccc2c(c1)C1(CCN(S(=O)(=O)c3ccc4c(c3)CC(=O)N4C)C1)C(=O)N2C (stereo not given) ?
Pf Dd2 growth: 2.51µM*

What do the screens show for `O=C1Nc2ccccc2C12CCN(Cc1ccc(C(F)(F)F)cc1)CC2`?
Pf Dd2 growth: 12.6µM*

How did CCc1n[nH]c(CC2CCN(C(=O)c3ccccc3)CC2)n1 do in these assays?
Pf Dd2 growth: -6.1%

What do the screens show for `COc1ccc(OCC(=O)N2CCN(C(=O)c3ccc(OC)c(OC)c3)CC2)cc1`?
Pf Dd2 growth: 14.4%

Results for Cc1noc(C)c1CC(=O)N1CCCC(COc2ccccc2C(=O)NC2CC2)C1 (stereo not given) ?
Pf Dd2 growth: -0.5%

Results for COc1ncccc1-c1nc(-c2c(C)noc2C)cc2c1cc(C)n2CCN(C)C ?
Pf Dd2 growth: inactive

How did Cc1ccc(NC(=O)Cn2cccc2-c2nc(-c3ccccc3)no2)c(Cl)c1 do in these assays?
Pf Dd2 growth: 4.8%

What do the screens show for `Nc1cc(=O)nc(SCC(=O)Nc2ccc(F)cc2)n1CCc1ccccc1`?
Pf Dd2 growth: 38.3%

What do the screens show for `CCc1nccc(CN2CCC(c3nn(C)c(=O)n3CC)CC2)n1`?
Pf Dd2 growth: 7.9%

How did CC(C)CCN1CCC(N2CCN(C(=O)CC3CCCCC3)CC2)C1=O (stereo not given) do in these assays?
Pf Dd2 growth: -13.8%

Results for CCN1c2cc(C(=O)NCc3ccc(F)cc3)ccc2C(=O)N2CCCCCC21 (stereo not given) ?
Pf Dd2 growth: inactive

What do the screens show for `CC1(c2ccccc2)N(Cc2ccccc2C#N)C(=O)OC12CCN(C(=O)CN1CCOCC1)CC2` (stereo not given)?
Pf Dd2 growth: -26.4%

Results for CCOc1ccc(C(=O)N2CC(=O)Nc3ccc(F)cc3C2c2ccc(F)cc2)cc1 (stereo not given) ?
Pf Dd2 growth: 8.8%

How did CCCN1CCN(CCCNC(=O)c2ccc3c(c2)sc2nc(-c4ccc(OC)cc4)cn23)CC1 do in these assays?
Pf Dd2 growth: 1µM*

How did COc1cccc(N2CCN(C(=O)c3nn(C)c4c3CSc3ccc(C)cc3-4)CC2)c1 do in these assays?
Pf Dd2 growth: 19.9%

How did Cc1nn2c(c1-c1ccccc1Oc1ccccc1)N(CC1CCOCC1)CCC2 do in these assays?
Pf Dd2 growth: 7.94µM*

Results for CCc1csc(CNC(=O)c2ccc(N3C[C@@H](C)O[C@@H](C)C3)nc2)n1 ?
Pf Dd2 growth: inactive

How did CCOc1ccc(CC(=O)NC2CCN(c3cc(-c4ccc(F)cc4)[nH]n3)C2)cc1OCC (stereo not given) do in these assays?
Pf Dd2 growth: -9.7%

Results for O=C(C1CCCC1)N1CC2(CCCN2Cc2cccnc2)Cc2ccccc21 (stereo not given) ?
Pf Dd2 growth: 11.2µM*

Results for O=C(Nc1cccc(F)c1)N1CCOc2ccc(CN3CCc4ccccc4C3)cc2C1 ?
Pf Dd2 growth: 2µM*

What do the screens show for `Cc1nc(N2CCC(NC(=O)c3ccccn3)CC2)cc(C(F)(F)F)n1`?
Pf Dd2 growth: -14.2%

Results for CCn1ncc(N2CCCC(CC(=O)N3CCCCC3)C2)cc1=O (stereo not given) ?
Pf Dd2 growth: inactive

How did Fc1ccc(N2CCN(Cc3nnc(-c4ccccc4Cl)o3)CC2)cc1 do in these assays?
Pf Dd2 growth: 2.4%

What do the screens show for `O=C(C[C@@H]1O[C@H](CNC(=O)Nc2ccccc2)[C@@H](O)[C@H]1O)NC1CC1`?
Pf Dd2 growth: 26.0%[44.1 µM]

What do the screens show for `O=C(c1ccccc1)N1CCN2C(=O)N(C3CCOCC3)C[C@H]2C1`?
Pf Dd2 growth: 11.5%[44.1 µM]

Results for O=C1NCc2ccccc2CC12CCN(CC1=CCCCC1)CC2 ?
Pf Dd2 growth: -11.4%

What do the screens show for `COc1cc(OC)c(CNC(=O)c2c(C)noc2-c2cccs2)c(OC)c1`?
Pf Dd2 growth: inactive

How did Cc1ccc(C)c(NC(=O)Cn2c(-c3ccc(F)cc3)nc(C)c(CCO)c2=O)c1 do in these assays?
Pf Dd2 growth: 2.6%

What do the screens show for `O=C1Nc2ccc(-c3ccc4c(c3)OCO4)cc2C(=O)N2CCN(C(=O)COc3ccccc3)C[C@H]12`?
Pf Dd2 growth: inactive

Screening results deposited in PubChem by National Center for Advancing Translational Sciences (NCATS).
